Columns and labels:
Test in all cases: growth AUC relative to DMSO control (median of replicates) (fraction); higher = more growth (less inhibition), active = hit call of the paper
Conditions in all cases: 20 µM; 24 h;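 active = AUC reduced over 20% with Padj below 0.05 in at least 2 of 3 replicates; inactive = otherwise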
Akkermansia muciniphila = system: Akkermansia muciniphila
Procedure, shortened: (§1)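 Starting at OD600 0.05, gut bacterial monocultures in mGAM were grown anaerobically at 37 °C with 20 µM compound (1% DMSO) under pierced gas-permeable seals. OD600 was read every hour for 24 h, and the lowest OD of each curve was set to 0. Area under the growth curve was normalised to the plate median of solvent-only wells, or to row and column medians on the industrial chemical plate, and the median of three biological replicates grown on separate days is given.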

Bacteroides caccae = system: Bacteroides caccae
Procedure, shortened: as §1

Bacteroides clarus = system: Bacteroides clarus
Procedure, shortened: as §1

Bacteroides dorei = system: Bacteroides dorei
Procedure, shortened: as §1

Bacteroides stercoris = system: Bacteroides stercoris
Procedure, shortened: as §1

[1] = system: Bacteroides thetaiotaomicron
Procedure, shortened: as §1

Bacteroides uniformis = system: Bacteroides uniformis
Procedure, shortened: as §1

[2] = system: Bifidobacterium longum subsp. longum
Procedure, shortened: as §1

Clostridium difficile = system: Clostridium difficile
Procedure, shortened: as §1

Collinsella aerofaciens = system: Collinsella aerofaciens
Procedure, shortened: as §1

Coprococcus comes = system: Coprococcus comes
Procedure, shortened: as §1

Escherichia coli ED1a = system: Escherichia coli ED1a
Procedure, shortened: as §1

Escherichia coli IAI1 = system: Escherichia coli IAI1
Procedure, shortened: as §1

Eubacterium rectale = system: Eubacterium rectale
Procedure, shortened: as §1

[3] = system: Fusobacterium nucleatum subsp. animalis
Procedure, shortened: as §1

Lactobacillus gasseri = system: Lactobacillus gasseri
Procedure, shortened: as §1

Lactobacillus paracasei = system: Lactobacillus paracasei
Procedure, shortened: as §1

Odoribacter splanchnicus = system: Odoribacter splanchnicus
Procedure, shortened: as §1

[4] = system: Parabacteroides distasonis
Procedure, shortened: as §1

Parabacteroides merdae = system: Parabacteroides merdae
Procedure, shortened: as §1

Measured: growth AUC

CS(=O)(=O)c1cc(C(F)(F)F)ccc1C(=O)c1cnoc1C1CC1
inactive: Akkermansia muciniphila 1 | Bacteroides caccae 1.08 | Bacteroides clarus 1.01 | Bacteroides dorei 1.02 | Bacteroides stercoris 0.921 | [1] 1.02 | Bacteroides uniformis 0.994 | [2] 0.982 | Clostridium difficile 1.05 | Collinsella aerofaciens 1 | Coprococcus comes 1.02 | Escherichia coli ED1a 1.01 | Escherichia coli IAI1 1.01 | Eubacterium rectale 1.04 | [3] 0.93 | Lactobacillus gasseri 1.04 | Lactobacillus paracasei 0.826 | Odoribacter splanchnicus 1.1 | [4] 1.05 | Parabacteroides merdae 1.02

CNC(=O)Oc1cccc2c1OC(C)(C)C2
inactive: Akkermansia muciniphila 1.1 | Bacteroides caccae 0.964 | Bacteroides clarus 1.01 | Bacteroides dorei 0.999 | Bacteroides stercoris 1.02 | [1] 0.998 | Bacteroides uniformis 1 | [2] 0.996 | Clostridium difficile 1 | Collinsella aerofaciens 1.04 | Coprococcus comes 1.02 | Escherichia coli ED1a 1.04 | Escherichia coli IAI1 0.985 | Eubacterium rectale 1.02 | [3] 1.07 | Lactobacillus gasseri 0.946 | Lactobacillus paracasei 0.994 | Odoribacter splanchnicus 1.06 | [4] 0.992 | Parabacteroides merdae 1

O=C(NC(=O)c1c(F)cccc1F)Nc1cc(Cl)c(Oc2ncc(C(F)(F)F)cc2Cl)c(Cl)c1
inactive: Akkermansia muciniphila 1.02 | Bacteroides caccae 0.996 | Bacteroides clarus 0.997 | Bacteroides dorei 0.988 | Bacteroides stercoris 1.07 | [1] 1.03 | Bacteroides uniformis 0.977 | [2] 1.14 | Clostridium difficile 1 | Collinsella aerofaciens 1.11 | Coprococcus comes 1.02 | Escherichia coli ED1a 1.02 | Escherichia coli IAI1 0.991 | Eubacterium rectale 1.01 | [3] 1.02 | Lactobacillus gasseri 1.16 | Lactobacillus paracasei 1.02 | Odoribacter splanchnicus 1.02 | [4] 1.02 | Parabacteroides merdae 1.02

CCOP(=S)(OCC)Oc1cnc2ccccc2n1
active: [4] 0.589
inactive: Akkermansia muciniphila 0.881 | Bacteroides caccae 0.925 | Bacteroides clarus 0.94 | Bacteroides dorei 0.993 | Bacteroides stercoris 0.934 | [1] 0.895 | Bacteroides uniformis 0.867 | [2] 0.987 | Clostridium difficile 0.988 | Collinsella aerofaciens 0.992 | Coprococcus comes 0.989 | Escherichia coli ED1a 0.977 | Escherichia coli IAI1 0.977 | Eubacterium rectale 0.91 | [3] 0.995 | Lactobacillus gasseri 0.966 | Lactobacillus paracasei 1.01 | Odoribacter splanchnicus 1.01 | Parabacteroides merdae 0.947

CC(=O)O.CCCCCCCCCCCCN=C(N)N
inactive: Akkermansia muciniphila 1.28 | Bacteroides caccae 1.02 | Bacteroides clarus 0.988 | Bacteroides dorei 0.985 | Bacteroides stercoris 1.17 | [1] 1.01 | Bacteroides uniformis 0.986 | [2] 0.917 | Clostridium difficile 1 | Collinsella aerofaciens 0.972 | Coprococcus comes 1.02 | Escherichia coli ED1a 1.02 | Escherichia coli IAI1 1.02 | Eubacterium rectale 1.04 | [3] 1.04 | Lactobacillus gasseri 0.794 | Lactobacillus paracasei 1.02 | Odoribacter splanchnicus 1.02 | [4] 0.933 | Parabacteroides merdae 0.996

O.[Br-].[Br-].c1cc[n+]2c(c1)-c1cccc[n+]1CC2
inactive: Akkermansia muciniphila 0.784 | Bacteroides clarus 0.992 | Bacteroides dorei 0.996 | Bacteroides stercoris 1.01 | [1] 1.01 | Bacteroides uniformis 0.984 | [2] 1.02 | Clostridium difficile 0.912 | Collinsella aerofaciens 0.995 | Coprococcus comes 0.988 | Escherichia coli ED1a 1.03 | Escherichia coli IAI1 0.95 | Eubacterium rectale 1.21 | [3] 0.996 | Lactobacillus gasseri 1.11 | Lactobacillus paracasei 1.01 | Odoribacter splanchnicus 0.937 | Parabacteroides merdae 0.967
active: Bacteroides caccae 0.612 | [4] 0.781

COc1cc(OC)nc(NC(=O)NS(=O)(=O)c2cc(NC=O)ccc2C(=O)N(C)C)n1
inactive: Akkermansia muciniphila 0.976 | Bacteroides caccae 1.01 | Bacteroides clarus 0.979 | Bacteroides dorei 0.984 | Bacteroides stercoris 1.06 | [1] 0.971 | Bacteroides uniformis 1.03 | [2] 1.03 | Clostridium difficile 1.01 | Collinsella aerofaciens 1.05 | Coprococcus comes 0.993 | Escherichia coli ED1a 0.996 | Escherichia coli IAI1 1.01 | Eubacterium rectale 0.998 | [3] 1.06 | Lactobacillus gasseri 0.902 | Lactobacillus paracasei 1.05 | Odoribacter splanchnicus 1.01 | [4] 0.977 | Parabacteroides merdae 0.951

CC(C)OC(=O)Nc1cccc(Cl)c1
inactive: Akkermansia muciniphila 1.06 | Bacteroides caccae 0.915 | Bacteroides clarus 0.985 | Bacteroides dorei 0.948 | Bacteroides stercoris 1.04 | [1] 1.02 | Bacteroides uniformis 0.984 | [2] 0.981 | Clostridium difficile 1.01 | Collinsella aerofaciens 0.963 | Coprococcus comes 1.02 | Escherichia coli ED1a 1.01 | Escherichia coli IAI1 0.965 | Eubacterium rectale 1.07 | [3] 1.06 | Lactobacillus gasseri 0.85 | Lactobacillus paracasei 0.985 | Odoribacter splanchnicus 1.13 | [4] 0.965 | Parabacteroides merdae 1.06

CCOP(=S)(OCC)Oc1ccc(S(C)=O)cc1 (stereo not given)
inactive: Akkermansia muciniphila 0.951 | Bacteroides caccae 0.974 | Bacteroides clarus 0.967 | Bacteroides dorei 0.985 | Bacteroides stercoris 0.951 | [1] 0.968 | Bacteroides uniformis 0.993 | [2] 0.97 | Clostridium difficile 0.994 | Collinsella aerofaciens 1.05 | Coprococcus comes 1 | Escherichia coli ED1a 1 | Escherichia coli IAI1 1.01 | Eubacterium rectale 0.878 | [3] 0.998 | Lactobacillus gasseri 1.07 | Lactobacillus paracasei 1 | Odoribacter splanchnicus 0.977 | [4] 1 | Parabacteroides merdae 1

O=C1c2ccccc2C(=O)N1SC(Cl)(Cl)Cl
inactive: Akkermansia muciniphila 1 | Bacteroides caccae 1.02 | Bacteroides clarus 0.977 | Bacteroides dorei 1.04 | Bacteroides stercoris 0.995 | [1] 0.999 | Bacteroides uniformis 1.05 | [2] 0.988 | Clostridium difficile 1.01 | Collinsella aerofaciens 0.983 | Coprococcus comes 1.01 | Escherichia coli ED1a 0.996 | Escherichia coli IAI1 1.02 | Eubacterium rectale 1.06 | [3] 1.02 | Lactobacillus gasseri 1.01 | Lactobacillus paracasei 0.963 | Odoribacter splanchnicus 1.02 | [4] 1.06 | Parabacteroides merdae 1.05

CCOc1cc(C(C)(C)C)ccc1C1COC(c2c(F)cccc2F)=N1 (stereo not given)
inactive: Akkermansia muciniphila 0.955 | Bacteroides caccae 0.941 | Bacteroides clarus 1 | Bacteroides dorei 1.03 | Bacteroides stercoris 1.23 | [1] 0.978 | Bacteroides uniformis 0.958 | [2] 1.02 | Clostridium difficile 0.942 | Collinsella aerofaciens 0.987 | Coprococcus comes 0.996 | Escherichia coli ED1a 0.998 | Escherichia coli IAI1 1.02 | Eubacterium rectale 1 | [3] 1.08 | Lactobacillus gasseri 0.932 | Lactobacillus paracasei 1.01 | Odoribacter splanchnicus 1.04 | [4] 0.891 | Parabacteroides merdae 0.878

CN1COCN(Cc2cnc(Cl)s2)/C1=N/[N+](=O)[O-]
inactive: Akkermansia muciniphila 0.919 | Bacteroides caccae 1 | Bacteroides clarus 0.976 | Bacteroides dorei 0.932 | Bacteroides stercoris 1.03 | [1] 0.999 | Bacteroides uniformis 0.988 | [2] 0.984 | Clostridium difficile 1.01 | Collinsella aerofaciens 1.02 | Coprococcus comes 0.965 | Escherichia coli ED1a 0.987 | Escherichia coli IAI1 0.97 | Eubacterium rectale 0.953 | [3] 0.958 | Lactobacillus gasseri 1.04 | Lactobacillus paracasei 0.913 | Odoribacter splanchnicus 0.999 | [4] 0.991 | Parabacteroides merdae 0.994

ClC1=C(Cl)[C@]2(Cl)C3CC=CC3[C@@]1(Cl)C2(Cl)Cl (stereo not given in full)
inactive: Akkermansia muciniphila 0.898 | Bacteroides caccae 1.03 | Bacteroides clarus 0.999 | Bacteroides dorei 0.992 | Bacteroides stercoris 0.973 | [1] 0.981 | Bacteroides uniformis 0.971 | [2] 0.994 | Clostridium difficile 0.997 | Collinsella aerofaciens 0.965 | Coprococcus comes 0.942 | Escherichia coli ED1a 0.99 | Escherichia coli IAI1 1.01 | Eubacterium rectale 0.951 | [3] 0.846 | Lactobacillus gasseri 0.989 | Lactobacillus paracasei 1.03 | Odoribacter splanchnicus 0.987 | [4] 1.04 | Parabacteroides merdae 0.984

Oc1ccccc1Cl
inactive: Akkermansia muciniphila 0.985 | Bacteroides caccae 1.01 | Bacteroides clarus 0.993 | Bacteroides dorei 1.01 | Bacteroides stercoris 1.05 | [1] 0.983 | Bacteroides uniformis 0.988 | [2] 0.99 | Clostridium difficile 0.995 | Collinsella aerofaciens 1 | Coprococcus comes 0.975 | Escherichia coli ED1a 1.01 | Escherichia coli IAI1 1.01 | Eubacterium rectale 0.921 | [3] 0.994 | Lactobacillus gasseri 1.05 | Lactobacillus paracasei 0.883 | Odoribacter splanchnicus 0.906 | [4] 0.995 | Parabacteroides merdae 1

Nc1c(Cl)cc([N+](=O)[O-])cc1Cl
inactive: Akkermansia muciniphila 0.958 | Bacteroides caccae 0.927 | Bacteroides clarus 0.973 | Bacteroides dorei 0.967 | Bacteroides stercoris 0.875 | [1] 0.986 | Bacteroides uniformis 1.05 | [2] 1.07 | Clostridium difficile 1 | Collinsella aerofaciens 0.897 | Coprococcus comes 1.01 | Escherichia coli ED1a 0.951 | Escherichia coli IAI1 0.962 | Eubacterium rectale 1.08 | [3] 0.898 | Lactobacillus gasseri 0.923 | Lactobacillus paracasei 1.1 | Odoribacter splanchnicus 1.03 | [4] 0.933 | Parabacteroides merdae 0.93

CNc1nc(C)c(C)c(OC(=O)N(C)C)n1
inactive: Akkermansia muciniphila 0.975 | Bacteroides caccae 0.99 | Bacteroides clarus 0.953 | Bacteroides dorei 1.02 | Bacteroides stercoris 0.963 | [1] 0.986 | Bacteroides uniformis 1.04 | [2] 1.04 | Clostridium difficile 0.987 | Collinsella aerofaciens 0.994 | Coprococcus comes 0.998 | Escherichia coli ED1a 1.01 | Escherichia coli IAI1 0.957 | Eubacterium rectale 1.05 | [3] 1.09 | Lactobacillus gasseri 1.03 | Lactobacillus paracasei 0.971 | Odoribacter splanchnicus 0.985 | [4] 1.01 | Parabacteroides merdae 0.998

Source: the supplement of paper PMC12669032
